TDP1 cell noCPT = qHTS for Inhibitors of human tyrosyl-DNA phosphodiesterase 1 (TDP1): qHTS in cells in absence of CPT | 15% of 420,000 active | Potency, µM (series often up to 46.2 µM), most hits filed as inhibitors | DT40 Tdp1-/- hTDP1 cells, no CPT, ATP luminescence, 48 h | AID 686978, 2013; note: nearly all actives have a fitted effect of over 55% in size
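A cellular qHTS used chicken DT40 cells lacking endogenous Tdp1 but carrying stably transfected human TDP1. Compounds were applied without camptothecin, and cell growth kinetics were judged by ATP-dependent luminescence after ≥48 hr.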
MCF10A rerep = DNA re-replication induction in MCF 10a cells; Potency, µM (doses to about 46.1 µM), most hits filed as activators; MCF 10A DNA re-replication, Hoechst nuclear intensity, 48 h; 2.9% of 350,000 active; note: nearly all actives have a fitted effect of over 50% in size
DT40 TDP1 CPT = growth inhibition of DT40 Tdp1-/-;hTDP1 cells with camptothecin (screen for TDP1 inhibitors); chicken DT40 Tdp1-/-;hTDP1 cells + 20 nM CPT, ATP luminescence, 48 h; Potency, µM (doses to about 46.2 µM), actives largely listed as inhibitors; 12% of 420,000 active; note: nearly all actives have a fitted effect of over 55% in size
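Chicken DT40 Tdp1-/- cells complemented with human TDP1, 400 cells/well, exposed to compounds plus 20 nM camptothecin for at least 48 h at 37 C; viability read as ATP content by CellTiter-Glo luminescence.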
SW480 rereplic = inducers of DNA re-replication in SW480 colon cancer cells; SW480 DNA re-replication, Hoechst DNA content imaging, 48 h; Potency, µM (top dose mostly 46.1 µM), hits mostly activators; AID 624297; 1.8% of 340,000 active; note: nearly all actives have a fitted effect of over 55% in size
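Per well, 250 cells were exposed to pinned compound for 48 hr. Nuclear DNA was visualised with Hoechst (40 min, 37 C) and total object intensity recorded by fluorescence scanning.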
BCR signal inh = chronic active BCR signaling inhibition. ABC-DLBCL IkBa-CBG/CBR reporter, luminescence ratio, 4 h. Potency, µM (highest dose often 46.1 µM), usual class: inhibitors. 0.05% of 340,000 active. AID 493014; active = well fitted inhibition curve with a large enough effect in the signal ratio, with a control signal flat, not every such curve was filed as active; inconclusive = small, poorly fitted or top-dose-only effect, or effect the other way, or a change in a side signal; the % refers to the signal ratio
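TMD8 ABC-DLBCL cells carrying doxycycline-inducible green luciferase fused to IkappaBalpha plus unfused red luciferase were exposed to compounds (up to 46 uM) for 4 hrs at 37C. Activity came from the overlap-corrected green/red luminescence ratio.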
IL1B secr inh = inhibitors of inflammasome signaling (IL-1 beta secretion); THP-1 LPS/ATP IL-1B secretion, AlphaLISA, 16 h; active compounds read low; activity change, % at 57.5 µM; 4.7% of 360,000 active; AID 743279; in the data active = activity change below about -50%; inconclusive = mostly about -30% to -49%
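THP-1 cells pretreated 1 hr with compounds (up to 57.5 uM final), then stimulated with LPS (250 ng/mL final) plus ATP (1.25 mM final); secreted IL-1B measured by AlphaLISA after 16 hr, decreased signal indicating inhibition.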
Numbers stand for hits; [ ] = another dose, or the depositor's remark. Hits are enriched below; roughly 19% of the tested compounds scored in any of these assays. Unless noted, calls come from the whole dose curve; as a rule, active = well fitted curve in the direction sought with a large enough effect; inconclusive = small, poorly fitted or top-dose-only effect, or another doubt; inactive = no such curve, though single readings can be large; an effect the other way counts as inactive or inconclusive.

What do the screens show for `O=c1c(-c2ccccc2)nc2ccccc2n1C(c1ccccn1)c1nc2ccccc2[nH]1` (configuration not stated)?
TDP1 cell noCPT: 9.2µM; DT40 TDP1 CPT: inconclusive; IL1B secr inh: inactive

What do the screens show for `COc1cccc(OC)c1C(=O)Nc1ccncc1`?
TDP1 cell noCPT: inactive; MCF10A rerep: inactive; DT40 TDP1 CPT: inactive; SW480 rereplic: inactive; IL1B secr inh: inactive

How did COCCCn1c(SCC(=O)N2CCOCC2)nc2cc(Cl)ccc2c1=O do in these assays?
TDP1 cell noCPT: inactive; MCF10A rerep: inactive; DT40 TDP1 CPT: inactive; SW480 rereplic: inactive; BCR signal inh: inconclusive; IL1B secr inh: inactive

Results for Cc1ccc(C)c(CSc2nc3c([nH]c4ccccc43)c(=O)n2C)c1 ?
TDP1 cell noCPT: 3.3µM; DT40 TDP1 CPT: 6.5µM

Results for Cc1ccccc1Oc1nc2ccccn2c(=O)c1/C=C(\C#N)C(=O)Nc1c(C)n(C)n(-c2ccccc2)c1=O ?
TDP1 cell noCPT: inconclusive; MCF10A rerep: inactive; DT40 TDP1 CPT: inconclusive; SW480 rereplic: inactive; BCR signal inh: inactive; IL1B secr inh: inactive

How did CCCCNc1nc(-c2ccccc2)c(C(=O)OCC)cc1C#N do in these assays?
TDP1 cell noCPT: 23µM; MCF10A rerep: inconclusive; DT40 TDP1 CPT: inconclusive; SW480 rereplic: inconclusive; BCR signal inh: inactive; IL1B secr inh: inactive

What do the screens show for `Cc1cccc(-c2nc(NCCCN3CCOCC3)c3ccccc3n2)c1`?
TDP1 cell noCPT: inconclusive; MCF10A rerep: inconclusive; DT40 TDP1 CPT: 18µM; SW480 rereplic: inactive; BCR signal inh: inconclusive; IL1B secr inh: inactive

Results for Cc1ccccc1C(=O)N(C)[C@H]1C[C@H]2c3[nH]c4ccccc4c3CCN2C(=O)[C@H]1[C@H](C)O ?
TDP1 cell noCPT: 21µM; DT40 TDP1 CPT: inconclusive; IL1B secr inh: inactive

What do the screens show for `Cc1ccc2nc(SCc3nc(-c4ccc(Cl)cc4)no3)[nH]c2c1`?
TDP1 cell noCPT: 23µM; DT40 TDP1 CPT: 16µM

What do the screens show for `Cn1c(=NC(=O)c2ccco2)sc2ccccc21`?
TDP1 cell noCPT: inconclusive; MCF10A rerep: inactive; DT40 TDP1 CPT: inactive; SW480 rereplic: inactive; BCR signal inh: inactive; IL1B secr inh: inactive

How did COC(=O)c1cc2ccsc2n1CC(=O)Nc1cc(Cl)ccc1OC do in these assays?
TDP1 cell noCPT: 13µM; MCF10A rerep: inactive; DT40 TDP1 CPT: 7.3µM; SW480 rereplic: inactive; BCR signal inh: inconclusive; IL1B secr inh: inactive

How did COc1ccc(CN2C(=O)CCC2(C)c2nc3ccccc3[nH]2)cc1 (configuration not stated) do in these assays?
TDP1 cell noCPT: inactive; DT40 TDP1 CPT: inactive; IL1B secr inh: inactive

What do the screens show for `CC1(C(=O)NS(=O)(=O)c2ccc3c(c2)CCO3)CCN1C(=O)C1(c2ccc(Cl)cc2)CCC1` (configuration not stated)?
TDP1 cell noCPT: inactive; DT40 TDP1 CPT: inconclusive; IL1B secr inh: inactive

How did COc1ccc(CN2CCN(C(C)=O)CC2)cc1OC1CCN(C(=O)c2ccc3ccccc3n2)CC1 do in these assays?
TDP1 cell noCPT: inactive; DT40 TDP1 CPT: inactive[9.04 µM]

Results for Cc1ccc(N2CC(NC(=O)C3CC3)CC2=O)cc1 (configuration not stated) ?
TDP1 cell noCPT: inactive; MCF10A rerep: inconclusive; DT40 TDP1 CPT: inactive; SW480 rereplic: inconclusive; BCR signal inh: inactive; IL1B secr inh: inactive

What do the screens show for `CC1=C(C(=O)OCC2CCCO2)C(c2ccc(Cl)c(Cl)c2)NC(=O)N1` (configuration not stated)?
TDP1 cell noCPT: inconclusive; MCF10A rerep: inactive; DT40 TDP1 CPT: inconclusive; SW480 rereplic: inconclusive; BCR signal inh: inconclusive; IL1B secr inh: -50

How did COc1cc(CNCc2ccc(OC)c(OC)c2OC)cc(OC)c1 do in these assays?
TDP1 cell noCPT: 21µM; MCF10A rerep: inactive; DT40 TDP1 CPT: 18µM; SW480 rereplic: inactive; BCR signal inh: inactive; IL1B secr inh: inconclusive

What do the screens show for `CCN(CC)c1ccc(C2Nc3ccccc3-c3cc(C)nn32)cc1` (configuration not stated)?
TDP1 cell noCPT: inactive; DT40 TDP1 CPT: inactive

Results for COc1ccc(-c2cc(C(=O)NCC3CCCO3)c3ccccc3n2)c(OC)c1 (configuration not stated) ?
TDP1 cell noCPT: inconclusive; MCF10A rerep: inactive; DT40 TDP1 CPT: inconclusive; SW480 rereplic: inactive; BCR signal inh: inactive; IL1B secr inh: inactive

Results for O=C(C[n+]1cccc(Br)c1)c1ccc(O)c(O)c1 ?
TDP1 cell noCPT: inactive; DT40 TDP1 CPT: inactive

What do the screens show for `O=C(c1cc(F)c(F)cc1Cl)N1CCN(S(=O)(=O)c2cccs2)CC1`?
TDP1 cell noCPT: inactive; MCF10A rerep: inactive; DT40 TDP1 CPT: inactive; SW480 rereplic: inactive; BCR signal inh: inactive; IL1B secr inh: inactive

How did C/C(=N\NC(=O)c1ccc(Br)cc1)C1C(=O)c2ccccc2C1=O do in these assays?
TDP1 cell noCPT: inactive; MCF10A rerep: inconclusive; DT40 TDP1 CPT: inconclusive; SW480 rereplic: inactive; BCR signal inh: inconclusive; IL1B secr inh: inactive

What do the screens show for `O=S(=O)(Nc1ccccn1)c1ccc(Cl)c2ccccc12`?
TDP1 cell noCPT: inactive; MCF10A rerep: inactive; DT40 TDP1 CPT: inactive; SW480 rereplic: inactive; BCR signal inh: inactive; IL1B secr inh: inactive

How did CCOc1ccc(NC(=O)c2nc(S(=O)(=O)Cc3ccc(F)cc3)ncc2Cl)cc1 do in these assays?
TDP1 cell noCPT: 0.4µM; DT40 TDP1 CPT: 0.5µM

What do the screens show for `CN(Cc1ccco1)c1ncnc2ccc(-c3cccnc3)cc12`?
TDP1 cell noCPT: 18.4µM; DT40 TDP1 CPT: 14.6µM; BCR signal inh: inconclusive

Results for COCC(Cc1ccccc1)NC(=O)Cn1cc(C)c(=O)[nH]c1=O (configuration not stated) ?
TDP1 cell noCPT: inactive; MCF10A rerep: inactive; DT40 TDP1 CPT: inactive; SW480 rereplic: inactive; IL1B secr inh: inactive

Results for O=C1CCCN1CCCNCCCn1cnc2c(OCc3ccccc3)ncnc21 ?
TDP1 cell noCPT: inactive; MCF10A rerep: inactive; DT40 TDP1 CPT: inconclusive; SW480 rereplic: inconclusive; IL1B secr inh: inactive

Results for NC1CCc2ccc([N+](=O)[O-])cc21 (configuration not stated) ?
TDP1 cell noCPT: inconclusive; DT40 TDP1 CPT: inactive

Results for CCOc1cc(S(=O)(=O)n2cc(-c3ccc(F)cc3)c(N)n2)cc(OCC)c1OCC ?
TDP1 cell noCPT: 13µM; MCF10A rerep: inactive; DT40 TDP1 CPT: inconclusive; SW480 rereplic: inconclusive; BCR signal inh: inactive; IL1B secr inh: inactive

How did CCOC(=O)[C@H]1[C@H]2COc3ccc(Cl)cc3[C@@H]2N2C(=O)CN(C)C(=O)[C@@]12C do in these assays?
TDP1 cell noCPT: inactive; MCF10A rerep: inactive; DT40 TDP1 CPT: inactive; SW480 rereplic: inactive; BCR signal inh: inconclusive; IL1B secr inh: inactive

What do the screens show for `CCC(C(=O)NCCc1ccc(OC)c(OC)c1OC)n1nc(C)c2sc3ccccc3c2c1=O` (configuration not stated)?
TDP1 cell noCPT: 11.6µM; DT40 TDP1 CPT: 9.2µM

High-throughput results (PubChem)
